Screening results: PubChem BioAssay, National Center for Advancing Translational Sciences (NCATS)
FMDV inh: foot and mouth disease virus antiviral activity; FMDV antiviral cell-based qHTS; AID 1159524; Potency, µM (highest dose often 57.9 µM), for the others: at the top dose activity change, negative = inhibition, actives largely listed as inhibitors; 1.2% of 410,000 active; calls by dose curve; tested in HEK293T cells; note: read-out not given here; nearly all actives have a fitted effect of over 45% in size
HCV inh: blocks hepatitis C virus. Huh7.5.1 HCVcc-Cre infection, luciferase reporter, 44 h. Potency, µM (titrated, usually from 41.8 µM), for inactives: top-dose activity change, negative = inhibition, hits mostly inhibitors. 3.4% of 340,000 active
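Reporter virus HCVcc-Cre (~0.5 moi) infects cells exposed to compound; seeding density 1,000 cells/well with 4 h settling beforehand. Luminescence, 15 sec read, taken 44 h post-infection following a 15 min RT substrate incubation.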
Sm TGR inh: inhibitors of Schistosoma mansoni thioredoxin glutathione reductase; Q962Y6; purified TGR, DTNB reduction, TNB absorbance 405 nm; Potency, µM (series often up to 114 µM), for inactives: at the highest dose activity change, negative = inhibition, usual class: inhibitors; 3% of 360,000 active; note: nearly all actives have a fitted effect of over 60% in size
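TGR 20 nM + NADPH 100 uM (dispensed conc.), cpd preinc 15 min RT; start with NADPH (500 uM addition) then DTNB (15 mM addition). Kinetic TNB absorbance, 405 nm filter. Four-parameter Hill fit across titration.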
LASV entry inh: Lassa virus entry inhibition; Lassa virus pseudotype entry inhibition, cell reporter; Potency, µM (titrated, usually from 37.9 µM), inactives show at the top dose activity change, negative = inhibition, usual class: inhibitors; 1.2% of 300,000 active; AID 540256; calls by dose curve; tested in HEK293 cells; note: nearly all actives have a fitted effect of over 50% in size
RE007 growth inh: less growth of the S. pombe RE007 Vpr strain. S. pombe RE007 Vpr strain, BacTiter-Glo ATP luminescence, 24 h. Potency, µM (top dose mostly 92.2 µM), for the others: top-dose activity change, negative = less growth, hits mostly inhibitors. 0.21% of 360,000 active. AID 651644; active = well fitted falling curve with a large enough effect; inconclusive = small, poorly fitted or top-dose-only effect; inactive = no such curve, though single readings can be large or run the other way; note: nearly all actives have a fitted effect of over 50% in size
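Fission yeast RE007 carrying one integrated HIV-1 vpr copy, seeded at OD 0.01 in PMG+AL medium with 23 nL pinned compound. Grown 24 h at 30 degrees; viability read by BacTiter-Glo luminescence after 5 min.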
Marburg entry inh: inhibitors of Marburg virus binding or cell entry; Marburg virus pseudotyped entry inhibition, cell reporter; Potency, µM (top dose mostly 37.8 µM), without a hit: top-dose activity change, negative = inhibition, hits mostly inhibitors; 1.8% of 300,000 active; AID 540276; calls by dose curve; tested in HEK293 cells
Active calls of the source: *; ? = inconclusive; · = no result shown; ! = not active in a repeat; [ ] = dose if it differs, or a comment. Shown are actives, neighbours in structure and some others; about 7.2% of the full set was active somewhere. Unless noted, calls come from the whole dose curve; as a rule, active = well fitted curve in the direction sought with a large enough effect; inconclusive = small, poorly fitted or top-dose-only effect, or another doubt; inactive = no such curve, though single readings can be large; an effect the other way counts as inactive or inconclusive. % is set by controls: 0 for no effect and ±100 for the full control effect; potency is the fitted concentration of half-maximal effect.

SMILES	FMDV inh	HCV inh	Sm TGR inh	LASV entry inh	RE007 growth inh	Marburg entry inh
C[n+]1ccccc1/C=C1\Sc2ccccc2N1CCO	-13%	?	1%	?	?	-24%
CCN(CC)S(=O)(=O)c1cc(NC(=O)C2CC(=O)N(Cc3ccccc3)C2)ccc1Cl (configuration not stated)	11µM*	11µM*	-6%	·	8%	·
Cc1c(C(=O)NCC2CC2)sc2ncnc(NCCN3CCCCC3)c12	-20%	·	·	·	·	·
COC(=O)N/N=C(C)\C=C\c1ccco1	43%	-4%	45µM*	16%	5%	9%
COc1ccc(C(CNC(=O)c2cccc(S(=O)(=O)Nc3ccc(F)cc3)c2)N2CCCCC2)cc1 (configuration not stated)	1%	5µM*	·	·	-10%	·
Cc1ccc(NC(=O)c2ccco2)c(NC(=O)c2ccccc2)c1	3%	?	-1%	-2%[46.1 µM]	14%	12%[46.1 µM]
COc1cccc(-c2ccc(O)c(CNC(c3ccccc3)c3ccc(Cl)cc3)c2)n1 (configuration not stated)	11%	·	·	·	·	·
CCOC(=O)C(C)NC(=O)c1c(C)oc2ncn(CC(C)C)c(=O)c12 (configuration not stated)	6%	·	1%	23%[46.1 µM]	·	·
CCC(=O)Nc1nc(C)c(-c2csc(Nc3ccccn3)n2)s1	27%	11µM*	-1%	?	10%	?
Cc1ccc(NC(=O)c2cc3ccccc3o2)nc1	?	1%[8.37 µM]	2%	5µM*	-22%	?
Cc1ccc(C(=O)Nc2ccc(C)c(S(=O)(=O)Nc3ccccc3Cl)c2)s1	-30%	10µM*	-3%	5.2µM*	-1%	-29%
COc1ccccc1CNC(=O)CCC1N=C2c3ccccc3N=C(SCC(=O)NCCc3ccc(OC)c(OC)c3)N2C1=O (configuration not stated)	0%	·	-13%	14%[46.1 µM]	·	·
O=C(c1cnc(N2CCN(c3ncccn3)CC2)c2ccccc12)N1CCN(c2ncccn2)CC1	-6%	11µM*	8%	-28%	9%	?
CCOc1cc(C#N)c(NC(=O)c2ccc(OC)c(S(=O)(=O)N3CCCCC3)c2)cc1OCC	-12%	·	2%	3%[46.1 µM]	·	-12%[46.1 µM]
O=C(Cn1ncc2c3ccccc3n(Cc3ccccc3F)c2c1=O)NC1CCCCCC1	-12%	·	-2%	-9%[46.1 µM]	·	-7%[46.1 µM]
COc1ccc(-c2cc(=O)c3c(O)cc(O)cc3o2)cc1	20%	13µM*	-2%	·	-1%[18.4 µM]	·
COc1ccc(S(=O)(=O)N(CC(=O)N2CCC(C)CC2)c2ccc(C)cc2)cc1	58%	·	-13%	7.1µM*	·	-5%[46.1 µM]
CC(C)NC(=O)c1cn(C2CCC(NC(=O)C(C)(C)C)CC2)nn1 (configuration not stated)	-2%	·	·	·	·	·
COc1ccc(NC(=O)c2c(NCc3cccs3)sc3c2CCCC3)cc1	71%	·	32µM*	-7%[46.1 µM]	·	·
O=[N+]([O-])c1cccc(C=NNc2ccc3ccccc3n2)c1O	10µM*	?	·	2.5µM*	?	2.2µM*
CC(/C=N/n1c(-c2ccc(Cl)cc2)n[nH]c1=S)=C\c1ccco1	0%	3%	-18%	-27%	·	-22%
COc1cc2ccccc2cc1C(=O)N(CCN(C)C)c1nc2ccc(C)cc2s1	-15%	6.3µM*	3%	?	6%	4.5µM*
CCSc1ccc([C@@H]2[C@H]3C(=O)N(CC)C(=O)[C@H]3[C@]3(C(=O)OC)CCCCN23)cc1	-15%	4%	?	·	-2%	·
Clc1ccc(C2=Nn3c(nnc3-c3cccs3)SC2)cc1	-24%	11%	79µM*	11%	-7%	0%
Cc1cc(SCNC(=O)c2ccccc2)nc(C(C)C)n1	-4%	7%	11µM*	1%	6%	10%[46.1 µM]
SMILES	FMDV inh	HCV inh	Sm TGR inh	LASV entry inh	RE007 growth inh	Marburg entry inh
CC(/C=N/NC(=O)c1ccccn1)=C\c1ccco1	37%	16%	35µM*	·	-16%	·
O=C1C2C3C=CC(C4CC34)C2C(=O)N1c1ccc2c(c1)OCO2 (configuration not stated)	19%	6%	45µM*	5%	-4%	-3%[46.1 µM]
O=C(NCc1ccccc1Cl)c1ccc2c(c1)N(Cc1ccccc1)CCS2	52%	·	5%	-24%[46.1 µM]	·	?
COc1cc2c(=O)n(Cc3ccccc3)c(=O)n(CC(=O)NCCc3ccccc3)c2cc1OC	-15%	?	-7%	?	22%	15%
CCc1ccccc1N(C)C(=O)c1cn(-c2cccc(OC)c2)c(=O)c2ccccc12	-8%	·	1%	10%[46.1 µM]	·	·
NC(=O)CC(NC(=O)Cc1ccc(Br)cc1)c1ccc(NCc2ccc(F)cc2)c([N+](=O)[O-])c1 (configuration not stated)	0%	11µM*	5%	·	-6%	·
COc1ccc([C@]23Cc4cc(OC)c(OC)cc4C(O2)c2c(cc(C)oc2=O)O3)cc1	·	·	7.1µM*	·	·	?
Cc1ccc(NC(=O)CC2SC(=NC3CCCCC3)NC2=O)cc1 (configuration not stated)	-11%	12%	50µM*	?	-1%	-20%
COc1ccccc1CCNC(=O)c1cc(-c2ccncc2)nc2ccc(Br)cc12	?	0.89µM*	·	?	-5%	?
CCN(CC)CCNC(=O)c1ccc2c(=O)n3nc(Nc4ccccc4)sc3nc2c1	-8%	·	0%	15%[46.1 µM]	·	·
CCN=c1sc2ccccc2n1CC(O)COc1ccccc1 (configuration not stated)	?	13µM*	-8%	-4%	-4%	-25%
CCOc1ccc2nc(NC(=O)C3CCCN(S(=O)(=O)c4c(C)noc4C)C3)sc2c1 (configuration not stated)	?	11µM*	-17%	·	-2%	·
CN(C)c1cccc(C(=O)N/N=C/c2ccccc2F)c1	-54%	19%	0%	10µM*	10%	?
